This passage reports growth results from PubChem BioAssay (NCI).

What all share (experiment): NCI-60 one-dose screen, 48 h (100 = growth as untreated, 0 = no growth, -100 = all killed)
The subject of one assay is SK-MEL-2 melanoma. To be noted: 10 µM unless noted.
Another assay has as its system SN12C renal. As to conditions: 10 µM unless noted.
The next assay relates to UO-31 renal. As to conditions: 10 µM unless noted.
The subject of the next assay is TK-10 renal. As to conditions: 10 µM unless noted.
Another assay has as its system ACHN renal. As to conditions: 10 µM unless noted.
The next assay relates to CAKI-1 renal. As to conditions: 10 µM unless noted.
The test system of the next assay is MOLT-4 leukemia. To be noted: 10 µM unless noted.
A further assay deals with SR leukemia. As to conditions: 10 µM unless noted.
The subject of a further assay is RPMI-8226 leukemia. As to conditions: 10 µM.
The next assay has as its system OVCAR-8 ovarian. As to conditions: 10 µM unless noted.
The next assay has as its system OVCAR-5 ovarian. As to conditions: 10 µM unless noted.
Another assay deals with OVCAR-4 ovarian. As to conditions: 10 µM unless noted.
The subject of another assay is SK-OV-3 ovarian. As to conditions: 10 µM.
The test system of the next assay is IGROV1 ovarian. To be noted: 10 µM unless noted.
In another assay the test system is OVCAR-3 ovarian. To be noted: 10 µM unless noted.
The subject of a further assay is HS 578T breast. As to conditions: 10 µM unless noted.
The test system of a further assay is NCI/ADR-RES ovarian. As to conditions: 10 µM unless noted.
In another assay the test system is CCRF-CEM leukemia. To be noted: 10 µM unless noted.
A further assay deals with A498 renal. To be noted: 10 µM unless noted.

This is part of a sample that, as a whole, favours compounds with a hit. Of some 83,000 tested, about 20% had one in any assay.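 Values shown are percent growth following 48 h exposure of cells in 96-well plates to a single concentration of compound; below 10 was considered active.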 Values without a mark were called inactive. Active and inactive are the calls of the source.

`COc1ccc(S(=O)(=O)ON=C2C=C(C)C(=O)C(C)=C2)cc1`: the growth is 82.5% with SK-MEL-2 melanoma; 113% in the assay with SN12C renal; 80.4% in the assay with UO-31 renal; 109% in the assay with TK-10 renal; 46% in the assay on ACHN renal; 61.6% in the assay on CAKI-1 renal. In addition, the growth in the assay on MOLT-4 leukemia was 42%; with SR leukemia it was 31.8%; in the assay on RPMI-8226 leukemia, 35.1%; in the assay with OVCAR-8 ovarian it was 93.1%; in the assay on OVCAR-5 ovarian it was 103%; with OVCAR-4 ovarian, 55.4%. In addition, the growth in the assay with SK-OV-3 ovarian is 66.9%; in the assay with IGROV1 ovarian, 95%; in the assay with OVCAR-3 ovarian, 68.5%; in the assay on HS 578T breast, 101%; in the assay with NCI/ADR-RES ovarian it was 98.5%.

As for `COc1cc(/C=N/NC(=O)c2cnn3c2NC(c2ccccc2)C3)cc(OC)c1OC` (centres undefined), the growth is 47.6% in the assay with SK-MEL-2 melanoma; 87.4% in the assay on SN12C renal; 68.9% with UO-31 renal; 85.7% in the assay with TK-10 renal; 80.2% with ACHN renal; 42.1% in the assay on CAKI-1 renal. Moreover, the growth with CCRF-CEM leukemia is 79.7%; in the assay with MOLT-4 leukemia, 80.5%; in the assay on RPMI-8226 leukemia it was 96.7%; with OVCAR-8 ovarian it was 90.7%; in the assay on OVCAR-5 ovarian, 87.2%; in the assay with OVCAR-4 ovarian, 82.5%. Also, the growth is 54.7% in the assay on IGROV1 ovarian, 10.4% in the assay with OVCAR-3 ovarian, 65.2% with HS 578T breast and 82.9% with NCI/ADR-RES ovarian.

With `Nc1nc2c(s1)CCc1c-2c(Br)n(Cc2ccccc2)c1Br`, the growth in the assay on SK-MEL-2 melanoma was 99.7%; with SN12C renal, 87.7%; in the assay on UO-31 renal it was 72.9%; in the assay on TK-10 renal, 88.1%; in the assay on ACHN renal, 19.4%; in the assay on CAKI-1 renal it was 81.5%. Further, the growth in the assay on MOLT-4 leukemia is 11%; in the assay with SR leukemia, 20.8%; in the assay on RPMI-8226 leukemia, 51.7%; in the assay on OVCAR-8 ovarian, 74.3%; in the assay with OVCAR-5 ovarian, 105%; in the assay on OVCAR-4 ovarian, 81.8%. For the same compound, the growth is 108% with SK-OV-3 ovarian; 104% in the assay on IGROV1 ovarian; 52.5% in the assay with OVCAR-3 ovarian; 96.9% with HS 578T breast; 89.7% in the assay on NCI/ADR-RES ovarian.

`Cc1ccc2c(N/N=C\c3ccco3)cc(C)nc2n1`: the growth with SK-MEL-2 melanoma is 114%; with SN12C renal it was 77.2%; in the assay on UO-31 renal, 35.1%; in the assay with TK-10 renal, 93.8%; with ACHN renal, 39.5%; with CAKI-1 renal, 66%. For the same compound, the growth in the assay with CCRF-CEM leukemia was 5.24% (active); in the assay with MOLT-4 leukemia, 37%; with SR leukemia, -8.66% (active); in the assay on RPMI-8226 leukemia it was 64.7%; in the assay on OVCAR-8 ovarian, 69.6%; in the assay on OVCAR-5 ovarian, 80.4%. In addition, the growth in the assay on OVCAR-4 ovarian was 46.9%; with SK-OV-3 ovarian it was 98.6%; with IGROV1 ovarian, 49%; in the assay with OVCAR-3 ovarian, 88%; in the assay with HS 578T breast, 86.3%; with NCI/ADR-RES ovarian, 71.8%.

As to `CCC(=O)Nc1nnc(Cc2ccc(OC)c(OC)c2)s1`, the growth with SK-MEL-2 melanoma was -6.77% (active); with SN12C renal it was 2.77% (active); with UO-31 renal, 19.6%; with TK-10 renal, -37.7% (active); with ACHN renal, 4.03% (active); in the assay with CAKI-1 renal, -33.6% (active). The growth is 38.3% in the assay with CCRF-CEM leukemia; -18.1% (active) in the assay on SR leukemia; 15.6% in the assay on RPMI-8226 leukemia; -32.6% (active) with OVCAR-8 ovarian; 85.9% in the assay with OVCAR-5 ovarian; -69.7% (active) with OVCAR-4 ovarian. The growth is 24.7% in the assay on SK-OV-3 ovarian; 30.1% in the assay on IGROV1 ovarian; -45.3% (active) in the assay with OVCAR-3 ovarian; -13% (active) in the assay on HS 578T breast; 81.3% with NCI/ADR-RES ovarian.

Consider `COc1ccc(C2CC(c3cc(OC)c(OC)c(OC)c3)=NN2c2ccc(S(N)(=O)=O)cc2)cc1` (centres undefined), for which the growth is 83.2% with SK-MEL-2 melanoma; 73.7% in the assay on SN12C renal; 29.8% in the assay on UO-31 renal; 66.4% in the assay with TK-10 renal; 76.5% in the assay with ACHN renal; 67.3% with CAKI-1 renal. Further, the growth with CCRF-CEM leukemia was 41.3%; in the assay with SR leukemia, 33.2%; in the assay on RPMI-8226 leukemia, 4.35% (active); in the assay with OVCAR-8 ovarian it was 61.9%; with OVCAR-5 ovarian, 92.3%; with OVCAR-4 ovarian, 69.9%. The growth in the assay on SK-OV-3 ovarian is 88.3%; in the assay on IGROV1 ovarian, 73.9%; with OVCAR-3 ovarian, 77.5%; in the assay with HS 578T breast it was 66.7%.

As to `C[C@@H](Oc1cc(-c2cnn(C3CC4(CCNCC4)C3)c2)cnc1N)c1c(F)ccc(Cl)c1Cl`, the growth with SK-MEL-2 melanoma is -65.5% (active); in the assay with SN12C renal it was 22%; in the assay on UO-31 renal, 13.8%; with ACHN renal it was 28.2%; with CAKI-1 renal, 60.9%; in the assay on A498 renal, -6.38% (active). The growth in the assay with CCRF-CEM leukemia is -19.6% (active); with MOLT-4 leukemia, -33% (active); with SR leukemia, -29.2% (active); with RPMI-8226 leukemia it was -40.1% (active); in the assay with OVCAR-8 ovarian, 39.8%; with OVCAR-5 ovarian it was 27.8%. The growth in the assay with OVCAR-4 ovarian is 40.7%; in the assay with SK-OV-3 ovarian, 62.6%; in the assay on IGROV1 ovarian it was 47.7%; with OVCAR-3 ovarian, 44.4%; in the assay with HS 578T breast, 25.6%; in the assay with NCI/ADR-RES ovarian, 61.5%.

As to `Cn1c2c(cc(S(=O)(=O)c3ccccc3)c1=O)CCc1c-2cnn1-c1cccc(Cl)c1`, the growth in the assay on SK-MEL-2 melanoma is 107%; in the assay on SN12C renal, 90.3%; in the assay on UO-31 renal, -84.5% (active); with TK-10 renal it was 86.5%; in the assay with CAKI-1 renal, -58% (active); in the assay with A498 renal, 71.4%. The growth in the assay with CCRF-CEM leukemia is 90.9%; in the assay with MOLT-4 leukemia, 86.2%; in the assay with RPMI-8226 leukemia it was 82.6%; in the assay with OVCAR-8 ovarian, 88.8%; with OVCAR-5 ovarian it was 93%; in the assay on OVCAR-4 ovarian, 60.9%. Also, the growth was 86.8% in the assay with SK-OV-3 ovarian; 97.5% with IGROV1 ovarian; 98.1% in the assay with OVCAR-3 ovarian; 92% in the assay on HS 578T breast; 90.6% in the assay on NCI/ADR-RES ovarian.

On to `C=CC(=O)N1CC2(CCC(n3nc(-c4ccc(Oc5ccccc5)cc4)c4c(N)ncnc43)CC2)C1`, for which the growth in the assay on SK-MEL-2 melanoma is -89.7% (active); in the assay with SN12C renal, -10.7% (active); in the assay on UO-31 renal it was -63.7% (active); with ACHN renal it was -83.6% (active); in the assay on CAKI-1 renal it was -75.1% (active); with A498 renal, -93.2% (active). The growth was -6.08% (active) in the assay on CCRF-CEM leukemia; -28.2% (active) in the assay on MOLT-4 leukemia; -23.2% (active) with SR leukemia; -56% (active) with RPMI-8226 leukemia; -36.5% (active) in the assay on OVCAR-8 ovarian; -0.902% (active) in the assay on OVCAR-5 ovarian. For the same compound, the growth is -10.7% (active) with OVCAR-4 ovarian; -24.6% (active) with SK-OV-3 ovarian; -51.2% (active) in the assay with IGROV1 ovarian; -36.6% (active) with OVCAR-3 ovarian; -35.5% (active) in the assay with HS 578T breast; -9.16% (active) with NCI/ADR-RES ovarian.
